Hits are enriched below; roughly 2.8% of the tested compounds scored in any of these assays.
PP5 primary: blocks human protein phosphatase 5 activity; P53041; purified PP5c, OMFP substrate fluorescence; inhibition, % at 6.7 µM; 320,000 tested, 0.18% active;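 active means inhibition above the campaign's mean inhibition across all tested compounds plus 3 SD, cut at about 9.5% in these data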;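 further: 0% = DMSO only and 100% = 100 µM cantharidin control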
IDE cell activ: activators of human insulin-degrading enzyme in cells | P14735 | 340,000 tested, 0.073% active | activation, % at 5.96 µM | HEK cells, FAbeta-B cleavage, fluorescence polarization; 0% vehicle, 100% cell-free pure enzyme wells;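 active means activation above the mean of all tested compounds plus 3 SD, set per screening campaign, cut at about 17% in these data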
Granule exo inh: lytic granule exocytosis inhibition | TALL-104 LAMP-1 surface exposure, flow cytometry; cells stimulated with thapsigargin and PMA | inhibition, % at 10 µM | 360,000 tested, 0.66% active;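 active means inhibition above about 55%, limit read from the data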
PP1 inh: counter-screen for PP5 inhibitors: inhibitors of human PP1-alpha; inhibition, % at 6.7 µM; purified PP1alpha, OMFP fluorescence; 320,000 tested, 0.9% active; AID 2235; P62136;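 active means inhibition above the mean inhibition of all tested compounds plus 3 SD, computed separately for each screening campaign, cut at about 15% in these data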
Target sequence (P62136 whole entry, looked up): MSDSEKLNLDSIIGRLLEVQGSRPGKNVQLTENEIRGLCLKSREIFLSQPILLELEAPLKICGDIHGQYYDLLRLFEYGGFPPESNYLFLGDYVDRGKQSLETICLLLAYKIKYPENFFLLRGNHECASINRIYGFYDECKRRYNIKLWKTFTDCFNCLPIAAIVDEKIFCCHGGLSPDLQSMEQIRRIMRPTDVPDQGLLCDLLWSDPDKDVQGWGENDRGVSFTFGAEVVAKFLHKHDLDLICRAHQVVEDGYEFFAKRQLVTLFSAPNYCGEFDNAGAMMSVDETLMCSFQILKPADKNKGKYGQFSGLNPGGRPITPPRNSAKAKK
SKKanGAS inh: blocks kanamycin growth of S. pyogenes SKKanGAS strain | 300,000 tested, 1.3% active | BacTiter-Glo, 6 h | inhibition, % at 7.5 µM | AID 1662;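 active means mean replicate score, as percent of positive control median, at least 50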;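 further: strain carries kanamycin resistance gene driven by streptokinase promoter and grows in 40 µg/ml kanamycin; loss of luminescence reflects streptokinase promoter inhibition or plain growth inhibition; 0% = median of DMSO wells and 100% = positive control at its reference dose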
IDE inh: inhibitors of human insulin-degrading enzyme in cells. 320,000 tested, 0.41% active. AID 434962. inhibition, % at 5.59 µM. HEK cells, FAbetaB cleavage, fluorescence polarization;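 active means percent inhibition above the average of all tested compounds plus 3 SD, set per screening campaign, cut at about 16% in these data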;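 further: IDE supplied by intact live HEK cells; FP after avidin binding of uncleaved biotin substrate so inhibition keeps polarization high; 0% = DMSO wells and 100% = 60 µM reference IDE inhibitor Ii1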
Numbers without * were called inactive.

`COCCCN1C(=O)C(CC(=O)NCc2cccs2)CC(C(=O)N(C(C)C)C(C)C)=C1C` (centres undefined) gave Granule exo inh -1.
Cc1ccc(/C=C2\SC(=S)N(Cc3ccccc3)C2=O)o1 was read as PP5 primary 0, IDE cell activ -2, Granule exo inh 1, PP1 inh -6 and IDE inh 1.
Screening O=[N+]([O-])c1ccc(O)c(-c2cc(C(F)(F)F)nc(-c3ccccc3)n2)c1 returned PP5 primary -2, IDE cell activ -2, Granule exo inh 31, PP1 inh -4, SKKanGAS inh 94* and IDE inh -5.
`COc1ccccc1-n1c(C)cc(/C=C2/C(=N)N3C(=NC2=O)SN=C3S(C)(=O)=O)c1C` gave PP5 primary 3, IDE cell activ 5, Granule exo inh -2, PP1 inh 4, SKKanGAS inh 36 and IDE inh -8.
For C=CCc1cccc(/C=N/n2cnnc2)c1O the results were PP5 primary -2, IDE cell activ 6, Granule exo inh -2, PP1 inh 0, SKKanGAS inh -2 and IDE inh -1.
For CC(C)[C@@H](C(=O)NC1CCCC1)N1C(=O)N2CCc3c([nH]c4ccccc34)[C@@]2(C)C1=O the results were PP5 primary 0, IDE cell activ 3, Granule exo inh -5, PP1 inh -2, SKKanGAS inh 68* and IDE inh -2.
For O=C(CSc1nnc(-c2ccccc2Cl)o1)N1CCOCC1 the results were PP5 primary 1, IDE cell activ 2, Granule exo inh -1, PP1 inh -6, SKKanGAS inh -5 and IDE inh 4.
Screening CC(Oc1cccc(Cl)c1)C(=O)Nc1ccccc1N1CCCCC1 (centres undefined) returned PP5 primary 0, IDE cell activ 2, Granule exo inh 2, PP1 inh -2, SKKanGAS inh 73* and IDE inh 6.
`CC(C)(C)OC(=O)NCCCC[C@H](NC(=O)c1[nH]cnc1C(=O)Nc1ccc(CNC(=O)OC(C)(C)C)cc1)C(=O)OC(C)(C)C` gave PP5 primary 9, PP1 inh 17* and IDE inh 5.
For COc1ccc(C(=O)N2CCCC(Nc3ccc(C)c(C)c3)C2)cc1F (centres undefined) the results were PP5 primary 5, IDE cell activ -2, Granule exo inh 2, PP1 inh 0, SKKanGAS inh 51* and IDE inh 2.
Screening CCN(CC)C(=O)[C@H]1C[C@H](CC(=O)NCCCn2ccnc2)C(=O)N2CCc3c([nH]c4cc(CCC(=O)N(C)C)ccc34)[C@]12C returned IDE cell activ -1 and Granule exo inh -1.
Screening CCCCCCCCC(=O)NNC(=O)c1c(O)c2ccccc2n(CC)c1=O returned PP5 primary -1, IDE cell activ -2, Granule exo inh -2, PP1 inh -2, SKKanGAS inh 106* and IDE inh 4.
For CCN(C(=O)CSc1nc2ccccc2c(=O)n1C(C)COC)C1CCS(=O)(=O)C1 (centres undefined) the results were PP5 primary -1, IDE cell activ 0, Granule exo inh 0, PP1 inh -1, SKKanGAS inh -3 and IDE inh 0.
`COc1ccc(C(=O)CSc2nnc(NC(=O)C3CC(=O)N(c4ccccc4)C3)s2)cc1` (centres undefined) gave PP5 primary 2, IDE cell activ -2, Granule exo inh 5, PP1 inh 17*, SKKanGAS inh -1 and IDE inh 2.
Screening Cc1nc2c(C(=O)NCCC(C)C)c[nH]n2c(=O)c1Cl returned PP5 primary -1, IDE cell activ 2, Granule exo inh 2, PP1 inh 3, SKKanGAS inh 8 and IDE inh -1.
For ClC(Cl)c1nnc(-c2ccccc2)c(-c2c[nH]c3ccccc23)n1 the results were PP5 primary 5, IDE cell activ 3, Granule exo inh 0, PP1 inh 3, SKKanGAS inh 11 and IDE inh 6.
Cc1cc(N(C)C)ccc1N=Nc1ccc2ncccc2c1 was read as PP5 primary 2, IDE cell activ -3, Granule exo inh 18, PP1 inh 2, SKKanGAS inh 54* and IDE inh 0.
`COc1ccc(C(=O)/C(=C\c2ccco2)N2C=CC=CC2=C(C#N)C#N)cc1` gave PP5 primary 2, IDE cell activ 2, Granule exo inh 65*, PP1 inh -2, SKKanGAS inh 0 and IDE inh 8.
